Unmarked numbers belong to inactive results. Records with an inconclusive call do not appear. Activity calls are given as the source filed them. Calls follow the shape of the dose curve; as a rule, active = well fitted inhibition curve with a large enough effect; inconclusive = small, poorly fitted or top-dose-only effect; inactive = no such curve, though single readings can be large or run the other way. Residues, ends and D or L forms follow the SMILES beside them. *: point of attachment. Cbz = O=C(OCc1ccccc1)*

Sequence of Pyruvate kinase (Leishmania mexicana) (Q27686 2-499 E452W): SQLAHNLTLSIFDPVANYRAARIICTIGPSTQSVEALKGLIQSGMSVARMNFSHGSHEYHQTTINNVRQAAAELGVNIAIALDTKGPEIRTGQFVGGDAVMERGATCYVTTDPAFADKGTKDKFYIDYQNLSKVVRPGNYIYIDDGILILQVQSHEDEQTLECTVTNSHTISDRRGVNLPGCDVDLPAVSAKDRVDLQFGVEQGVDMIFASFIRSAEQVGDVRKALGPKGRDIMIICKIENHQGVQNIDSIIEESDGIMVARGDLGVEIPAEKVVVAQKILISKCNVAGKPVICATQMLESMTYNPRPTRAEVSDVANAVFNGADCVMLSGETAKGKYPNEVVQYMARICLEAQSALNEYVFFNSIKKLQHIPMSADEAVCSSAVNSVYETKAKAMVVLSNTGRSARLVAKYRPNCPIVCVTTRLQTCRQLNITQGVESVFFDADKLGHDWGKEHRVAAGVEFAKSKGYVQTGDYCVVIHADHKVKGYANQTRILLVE
Sequence of Muscarinic acetylcholine receptor M1 (Rattus norvegicus) (P08482 whole entry, looked up): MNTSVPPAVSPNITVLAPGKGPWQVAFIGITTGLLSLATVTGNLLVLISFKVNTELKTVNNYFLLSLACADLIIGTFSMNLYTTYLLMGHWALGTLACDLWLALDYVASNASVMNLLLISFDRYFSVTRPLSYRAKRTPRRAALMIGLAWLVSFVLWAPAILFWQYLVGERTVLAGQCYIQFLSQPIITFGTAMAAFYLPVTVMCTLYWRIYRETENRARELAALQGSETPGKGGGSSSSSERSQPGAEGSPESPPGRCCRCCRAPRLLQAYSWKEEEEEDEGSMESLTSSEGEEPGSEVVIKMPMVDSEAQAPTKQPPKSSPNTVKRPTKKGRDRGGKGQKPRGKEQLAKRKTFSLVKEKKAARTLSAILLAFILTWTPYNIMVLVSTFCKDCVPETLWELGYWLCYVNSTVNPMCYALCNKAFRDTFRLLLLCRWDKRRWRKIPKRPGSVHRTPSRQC

For the first experiment, the target named is Muscarinic acetylcholine receptor M1 (Rattus norvegicus) (UniProt P08482). In words: qHTS Assay for Antagonists of Acetylcholine Muscarinic M1 Receptor: Kinetic Measurement of Intracellular Calcium Response (AID 943). Also: nearly all actives have a fitted effect of over 75% in size. Also: potency is read from the fitted curve at half-maximal effect.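 As to activity change, negative = inhibition: Fluo-4 calcium signal as peak divided by basal fluorescence over 4 min.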 The settings on record: M1-expressing cells, kinetic intracellular calcium fluorescence; series mostly up to 35.3 µM; activity change, negative = inhibition: at the top concentration. Put shortly:
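Rat M1-CHO cells, 2000/well, overnight → Fluo-4 no-wash dye with probenecid, 1 h 37C → compound 10 min, room temp → basal read 6 s → carbachol EC80 (100 nM) → 4 min kinetic read; peak/basal.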
For orientation: Quantitative high-throughput screening tests each substance at several concentrations.
Turning to `Oc1ccc(Cn2cc[nH]c2=S)cc1`, the “activity change, negative = inhibition” value is -30.3%. Turning to `O=C(OCCN1CCOCC1)C1(c2ccccc2)CCCCC1`, the Potency was 2000 nM (active). For the compound `COc1ccc2c(c1)c(CC(=O)O)c(C)n2Cc1ccc(Cl)cc1`, the “activity change, negative = inhibition” value was 13.4%. Same read-out and setting: next, `NC(N)=[N+]1CCc2ccccc2C1`: 16.1%; `CCCCCCCCCCC/C=C\C(C)(C)/C=C\CCCC(=O)O`: -26.3%; `N[C@@H](CS(=O)O)C(=O)O`: -35.9%. As to `COc1ccc(C(=O)NCc2cccnc2)cc1C(=O)NCc1cccnc1`, the “activity change, negative = inhibition” value was -27.2%. Same read-out and setting: next, `N[C@@H](Cc1c[nH]c2ccccc12)C(=O)O`: -40.2%. Same read-out and setting: next, `NC(=O)CNCCC(c1ccccc1)c1ccccc1`: -39.6%; `N#C/C(=C\c1ccc(O)c(O)c1)C(=O)NCCCNC(=O)/C(C#N)=C/c1ccc(O)c(O)c1`: -37.4%; `N[C@@H](Cc1ccc(O)c(I)c1)C(=O)O`: -26.3%. The same measure, in the same setting: then `COc1cc(/C=C(\C#N)C(=O)c2ccc(O)c(O)c2)cc(I)c1O`, with 345%; and `O=c1onc2n1-c1cc(Br)ccc1OC2`, with -39.9%. Consider `CC(N)=O`, for which the “activity change, negative = inhibition” value is 4.09%. Take `CC(C)[C@H](NC(=O)OCc1ccccc1)C(=O)N[C@H](C=O)Cc1ccccc1` (Cbz-Val-Phe-aldehyde): the “activity change, negative = inhibition” value is 10.3%. On the same count and under the same terms, next, `O=C(O)Cc1c[nH]c2ccc(O)cc12`: -35.6%. `CCCn1c(=O)c2[nH]c(-c3ccc(S(=O)(=O)O)cc3)nc2n(CCC)c1=O`: the “activity change, negative = inhibition” value is -32.2%. `Cc1ccc([N+](=O)[O-])cc1S(=O)(=O)N(C)C`: the “activity change, negative = inhibition” value was -44.9%. On the same count and under the same terms, next, `Cc1cc2c(cc1Cl)N(C(=O)Nc1ccnc3ccccc13)CC2`: -16.7%; `Nc1nc2[nH]c(=O)cnc2c(=O)[nH]1`: -26.7%. As for `COc1cc(CNC(=O)CCCCCCC(C)C)ccc1O`, the “activity change, negative = inhibition” value is -29.8%. Consider `COc1ccc2c(c1)c(CC(=O)O)c(C)n2C(=O)c1ccccc1`, for which the “activity change, negative = inhibition” value is -30.5%.

For a further experiment the target is unchanged. The experiment can be described thus: qHTS Assay for Antagonists of Acetylcholine Muscarinic M1 Receptor: Measurement of IP-One Response (AID 944). Also: nearly all actives have a fitted effect of over 75% in size. The conditions noted are these: CHO-M1 cells, IP-One HTRF, antagonist mode; series mostly up to 46.1 µM; activity change, negative = inhibition: at the top concentration. A digest of the protocol: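 M1-CHO (rat), 2000 cells/well, overnight recovery; cpd 10 min; carbachol EC80 (200 nM), 30 min, HEPES buffer + 50 mM LiCl pH 7.4; IP-One HTRF, Ex 337, Em 620/665 nm.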
Consider `Oc1ccc(Cn2cc[nH]c2=S)cc1`, for which the “activity change, negative = inhibition” value was -30.9%. On to `COc1ccc2c(c1)c(CC(=O)O)c(C)n2Cc1ccc(Cl)cc1`, for which the “activity change, negative = inhibition” value is -38.6%.

As for `CCCCCCCCCCC/C=C\C(C)(C)/C=C\CCCC(=O)O`, the “activity change, negative = inhibition” value was -0.498%. For `N[C@@H](CS(=O)O)C(=O)O`, the “activity change, negative = inhibition” value was -17%. `COc1ccc(C(=O)NCc2cccnc2)cc1C(=O)NCc1cccnc1`: the “activity change, negative = inhibition” value is -11.1%. On the same count and under the same terms, next, `N[C@@H](Cc1ccc(O)c(I)c1)C(=O)O`: -2.54%.

As to `C[C@H](O)C(=O)C1=Nc2c(nc(N)[nH]c2=O)NC1`, the “activity change, negative = inhibition” value was -11.3%. Same read-out and setting: next, `CC(N)=O`: -36.1%; `O=C(O)Cc1c[nH]c2ccc(O)cc12`: -16.1%.

For the compound `CCCn1c(=O)c2[nH]c(-c3ccc(S(=O)(=O)O)cc3)nc2n(CCC)c1=O`, the “activity change, negative = inhibition” value was 6.41%.

Regarding `Cc1ccc([N+](=O)[O-])cc1S(=O)(=O)N(C)C`, the Potency entry is “inactive”. Turning to `Cc1cc2c(cc1Cl)N(C(=O)Nc1ccnc3ccccc13)CC2`, the “activity change, negative = inhibition” value is -25.9%. For the compound `Nc1nc2[nH]c(=O)cnc2c(=O)[nH]1`, the “activity change, negative = inhibition” value is 2.38%. The same measure, in the same setting: then `COc1ccc2c(c1)c(CC(=O)O)c(C)n2C(=O)c1ccccc1`, with -17.3%; and `COc1ccccc1N1CCN(CCN(C(=O)c2ccc(F)cc2)c2ccccn2)CC1`, with -33.2%.

Take `CCCOC(=O)c1c(-c2ccccc2)nc(CC)c(C(=O)SCC)c1CCC`: the “activity change, negative = inhibition” value is -22.4%.

As for `CCCc1c(OCCCOc2ccc(OCC(=O)O)cc2)ccc(C(C)=O)c1O`, the “activity change, negative = inhibition” value was -43.2%.

Another experiment concerns the target Pyruvate kinase (Leishmania mexicana) (UniProt Q27686). The experiment can be described thus: qHTS Validation Assay for Inhibitors of Leishmania Mexicana Pyruvate Kinase (AID 945).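 Also: 0% = DMSO only neutral control wells.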 The conditions noted are these: purified L. mexicana pyruvate kinase, enzyme activity, E451W mutant enzyme; series mostly up to 57.5 µM; activity change, negative = inhibition: at the top concentration. A digest of the protocol: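 qHTS eight-point titrations against 0.2 nM LmPYK (E451W) in imidazole buffer pH 7.2 with 0.5 mM PEP, 0.1 mM ADP; 1 h, room temperature. Readout: PKLight luminescence, normalized to neutral DMSO wells.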
Regarding `Oc1ccc(Cn2cc[nH]c2=S)cc1`, the “activity change, negative = inhibition” value was -8.06%. As for `COc1ccc2c(c1)c(CC(=O)O)c(C)n2Cc1ccc(Cl)cc1`, the “activity change, negative = inhibition” value was -15.5%. The same measure, in the same setting: next, `Fc1ccc(CN(C2=NCCN2)c2c(Cl)cccc2Cl)cc1`: -3.91%. For `Nc1ccc2c3c(cccc13)C(=O)NC2=O`, the “activity change, negative = inhibition” value was 6.04%. Regarding `c1ccc(CN2CCC3(CCCc4ccccc43)CC2)cc1`, the “activity change, negative = inhibition” value was -2%. In the case of `NC(N)=[N+]1CCc2ccccc2C1`, the “activity change, negative = inhibition” value was 5.36%. For `CCCCCCCCCCC/C=C\C(C)(C)/C=C\CCCC(=O)O`, the “activity change, negative = inhibition” value is -7.33%. The same measure, in the same setting: next, `N[C@@H](CS(=O)O)C(=O)O`: 2.18%; `c1ccc2c(c1)CC(N1CCN(c3cccc4c3OCCO4)CC1)C2`: 3.2%; `COc1ccc(C(=O)NCc2cccnc2)cc1C(=O)NCc1cccnc1`: 6.55%. On the same count and under the same terms, then `N[C@@H](Cc1c[nH]c2ccccc12)C(=O)O`, with -5.97%. The same measure, in the same setting: next, `NC(=O)CNCCC(c1ccccc1)c1ccccc1`: 2.47%; `COc1ccccc1N1CCN(CCCCN2C(=O)c3ccccc3C2=O)CC1`: -9.1%.

`COc1cc(/C=C(\C#N)C(=O)c2ccc(O)c(O)c2)cc(I)c1O`: the “activity change, negative = inhibition” value was 119%. For the compound `O=c1onc2n1-c1cc(Br)ccc1OC2`, the “activity change, negative = inhibition” value is -2.31%. The same measure, in the same setting: then `CC(C)[C@H](NC(=O)OCc1ccccc1)C(=O)N[C@H](C=O)Cc1ccccc1` (Cbz-Val-Phe-aldehyde), with -9.1%; and `O=c1[nH]c2cc(Cl)ccc2c(O)c1-c1ccc(Oc2ccccc2)cc1`, with 14.5%; and `O=C(O)Cc1c[nH]c2ccc(O)cc12`, with 13.7%.

As to `CCCn1c(=O)c2[nH]c(-c3ccc(S(=O)(=O)O)cc3)nc2n(CCC)c1=O`, the “activity change, negative = inhibition” value is -8.81%.

In the case of `O=S(=O)(c1cccc2c(Cl)cccc12)N1CCCNCC1`, the “activity change, negative = inhibition” value is -5.61%. On to `Nc1nc2[nH]c(=O)cnc2c(=O)[nH]1`, for which the “activity change, negative = inhibition” value was -9.68%.

In the case of `COc1cc(CNC(=O)CCCCCCC(C)C)ccc1O`, the “activity change, negative = inhibition” value was 5.14%. Still for that read-out and setting: next, `COc1ccc2c(c1)c(CC(=O)O)c(C)n2C(=O)c1ccccc1`: 3.41%; `COc1ccccc1N1CCN(CCN(C(=O)c2ccc(F)cc2)c2ccccn2)CC1`: 3.45%; `O=c1[nH]c2ccccc2c2ccccc12`: -5.38%. Regarding `CCCOC(=O)c1c(-c2ccccc2)nc(CC)c(C(=O)SCC)c1CCC`, the “activity change, negative = inhibition” value is 15.8%. Take `CCCc1c(OCCCOc2ccc(OCC(=O)O)cc2)ccc(C(C)=O)c1O`: the “activity change, negative = inhibition” value is 4.65%.
